The results in this text go back to PubChem BioAssay (EPA / NIEHS).

Records with an inconclusive call do not appear. Active and inactive are the calls of the source. Rule for the calls: active = hit-call score of the fitted dose curve at least 0.9, where 1 is the maximum; inconclusive = response in the unintended direction; inactive = score below 0.9.

Read-out in this assay: Cytochrome P450 2C9 (Homo sapiens) (UniProt P11712)
Description: CLD_CYP2C9_24hr: CellzDirect (CLD) Gene Expression Assay for xenobiotic metabolism (CYP2C9) at 24 hours (AID 2283688). The protocol: CLD_24hr is a cell-based, multiplexed-readout assay that uses hepatocyte, a human liver primary cell, with measurements taken at 24 hours after chemical dosing in a 96-well plate.CLD_CYP2C9_24hr is one of 16 assay component(s) measured or calculated from the CLD_24hr assay. It is designed to make measurements of mRNA induction, a form of inducible reporter, as detected with chemiluminescence signals by Quantitative Nuclease Protection Assay (qNPA) technology.Data from the assay component CLD_CYP2C9_24hr was analyzed at the endpoint, CLD_CYP2C9_24hr, in the positive analysis fitting direction relative to DMSO as the negative control and baseline of activity. Using a type of inducible reporter, gain-of-signal activity can be used to understand changes in the reporter gene as they relate to the gene CYP2C9. Furthermore, this assay endpoint can be referred to as a primary readout. To generalize the intended target to other relatable targets, this assay endpoint is annotated to the cyp intended target family, where subfamily is xenobiotic metabolism.
Human hepatocyte cultures were treated daily for two consecutive days with fresh dosing solutions containing appropriate concentrations of the 320 ToxCast chemicals (chemical identities were blinded to CellzDirect and other ToxCast collaborators), vehicle control (0.2% DMSO), and positive control inducers as summarized in Table 1. Due to the large number of treatment groups and chemicals examined, the ToxCast chemicals were divided into two groups (spanning two independent cultures of hepatocytes from separate donor preparations (Hu778: ToxCast plates 1 and 2; Hu776: ToxCast plates 3 and 4). Each preparation of human hepatocyte cultures was treated with respective vehicle control, medium only control, set of six positive controls/reference chemicals for the five hepatic receptor pathways, and a subset of eight of the ToxCast chemicals (indoxacarb, pyrithiobac-sodium, norflurazon, cyhalofop-butyl, methomyl, thiram, acetochlor, and propiconazole). These replicate data, coupled with internal replicates designed within the blinded ToxCast chemical library, provided additional data to evaluate interindividual differences between hepatocyte preparations and their potential impact on chemical profiles.Cell morphology and integrity were evaluated using phase-contrast microscopy as an indicator of hepatocyte cell health (Tyson & Green, 1987). Cultures for each treatment group (i.e., media, vehicle [0.2% DMSO], positive control inducers [multiple concentrations], and the ToxCast chemicals [multiple concentrations]) were observed and cell morphology was assessed relative to vehicle control cultures at each harvest time point (0, 6, 24, or 48 h). […] Images were evaluated at the conclusion of the study to assess changes in cell integrity and account for the effects of chemical exposure on uncharacteristic changes in concentration-dependent gene expression profiles. The results from these determinations of apparent cytotoxicity were annotated (yes/no) alongside the corresponding qNPA data for reference.At the conclusion of each treatment period, hepatocyte cultures (96-well) were washed with 1 volume of HBSS, lysed by addition of 25 ul ArrayPlate lysis buffer (HTG, Tucson, AZ), and 70 ul/well of Denaturation Oil, denatured by incubation at 95C for 10 min, and frozen at approximately -70C until analysis by nuclease protection assay (qNPA) (Roberts et al., 2007). For qNPA analysis, cell lysates were thawed at 50C for approximately 30 min, qNPA probes were added, and samples were incubated at 95C for 10 min to begin the detection process by denaturing the target RNA, dissociating the duplexes and secondary structure hybridization. At the conclusion of the hybridization period, S1 nuclease reagent was added to each sample to digest all nonprotected nucleotides at 50C for 60-90 min. […]
On to `COc1c(Cl)ccc(Cl)c1C(=O)O`, for which the outcome was inactive.

For the compound `CCCOC(=O)c1ccc(C(=O)OCCC)nc1`, the result was inactive.

Consider `CCCN(CCC)C(=O)SCC`, for which the compound was classed as inactive.

Regarding `CCOC(=O)[C@H](C)Oc1ccc(Oc2nc3ccc(Cl)cc3o2)cc1`, the outcome was inactive.

Turning to `COC(=O)c1cccc(C)c1S(=O)(=O)NC(=O)Nc1nc(OCC(F)(F)F)nc(N(C)C)n1`, the call was inactive.

Regarding `CCCCC(CC)COC(=O)c1ccccc1C(=O)O` (stereo not drawn), the call was inactive.

Turning to `CCC(O)=C1C(=O)CC(C(=O)O)CC1=O` (stereo not drawn), the outcome was inactive.

As to `CCNc1nc(N)nc(Cl)n1`, the compound was classed as inactive.

Regarding `CCOC(=O)NCCOc1ccc(Oc2ccccc2)cc1`, the compound was classed as inactive.

`CC(C)(c1ccc(O)cc1)c1ccc(O)cc1`: the outcome was inactive.

With `COCCO`, the compound was classed as inactive.

As for `CCCCOC(=O)C(C)Oc1ccc(Oc2ccc(C(F)(F)F)cn2)cc1` (stereo not drawn), the result was inactive.

With `CCCCCCC(C)OC(=O)COc1nc(F)c(Cl)c(N)c1Cl` (stereo not drawn), the call was inactive.

Consider `CC1(C)C(C=C(Cl)Cl)C1C(=O)OCc1cccc(Oc2ccccc2)c1` (stereo not drawn), for which the compound was called inactive.

`CCCCCOC(=O)COc1cc(N2C(=O)C3=C(CCCC3)C2=O)c(F)cc1Cl`: the result was inactive.

For the compound `c1ccc(Nc2ccccc2)cc1`, the result was inactive.

Take `CCCCOCCOCCOCc1cc2c(cc1CCC)OCO2`: the result was inactive.

With `O=C(Nc1ccc([N+](=O)[O-])cc1Cl)c1cc(Cl)ccc1O`, the call was inactive.
